Columns and labels:
Experiment in all cases: log2 ratio of Biotin-Ahx-Ub-VS probe labelling (fragment/DMSO); higher = less target engagement (more negative = stronger competition), active = hit call of the paper (q ≤ 0.05, log2 ratio ≤ -1)
Details in all cases: compound concentration: 200 uM; treatment time: 3 h
USP42 = target: T1, USP42 (UniProt Q9H9J4)
T1 sequence (whole entry): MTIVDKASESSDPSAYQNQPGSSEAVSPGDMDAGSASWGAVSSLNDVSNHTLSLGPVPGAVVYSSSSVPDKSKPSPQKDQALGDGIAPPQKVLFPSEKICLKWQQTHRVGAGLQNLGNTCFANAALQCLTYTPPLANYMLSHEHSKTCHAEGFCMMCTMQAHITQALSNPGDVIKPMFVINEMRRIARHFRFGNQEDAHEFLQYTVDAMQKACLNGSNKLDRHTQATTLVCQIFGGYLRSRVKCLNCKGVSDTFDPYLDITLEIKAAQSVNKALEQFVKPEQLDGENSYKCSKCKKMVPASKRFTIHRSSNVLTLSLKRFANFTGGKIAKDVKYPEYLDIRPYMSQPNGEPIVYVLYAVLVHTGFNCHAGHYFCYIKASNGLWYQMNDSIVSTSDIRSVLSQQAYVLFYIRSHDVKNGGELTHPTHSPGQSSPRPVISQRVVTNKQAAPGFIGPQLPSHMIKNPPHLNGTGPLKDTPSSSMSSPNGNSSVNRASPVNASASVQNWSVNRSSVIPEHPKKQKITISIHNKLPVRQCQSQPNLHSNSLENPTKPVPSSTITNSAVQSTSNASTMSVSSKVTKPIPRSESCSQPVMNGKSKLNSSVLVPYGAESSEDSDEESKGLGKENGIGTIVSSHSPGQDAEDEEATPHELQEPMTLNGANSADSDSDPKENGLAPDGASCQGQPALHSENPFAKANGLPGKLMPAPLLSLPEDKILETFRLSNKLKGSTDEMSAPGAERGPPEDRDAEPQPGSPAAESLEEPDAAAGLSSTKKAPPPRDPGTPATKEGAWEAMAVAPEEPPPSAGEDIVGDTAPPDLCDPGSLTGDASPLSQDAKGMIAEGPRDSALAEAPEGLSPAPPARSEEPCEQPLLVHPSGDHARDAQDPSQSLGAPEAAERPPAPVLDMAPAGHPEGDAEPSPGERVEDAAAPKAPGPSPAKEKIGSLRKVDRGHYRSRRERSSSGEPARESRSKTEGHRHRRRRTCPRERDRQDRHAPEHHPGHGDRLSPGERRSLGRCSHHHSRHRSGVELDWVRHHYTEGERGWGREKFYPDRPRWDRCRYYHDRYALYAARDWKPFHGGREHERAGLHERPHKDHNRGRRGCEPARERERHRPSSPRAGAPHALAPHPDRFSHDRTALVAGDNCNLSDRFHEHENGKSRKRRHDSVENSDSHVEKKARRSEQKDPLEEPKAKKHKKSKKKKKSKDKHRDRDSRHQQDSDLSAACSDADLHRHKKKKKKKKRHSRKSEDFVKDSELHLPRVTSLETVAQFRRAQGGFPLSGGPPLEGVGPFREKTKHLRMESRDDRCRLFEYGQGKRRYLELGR
Procedure, shortened: (§1)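 Using Biotin-Ahx-Ub-VS at 0.5 µM final for 1 h, DUBs were labelled in HEK293T lysate (495 µg per sample) that had first been treated in triplicate with fragment at 200 µM or vehicle for 3 h. NeutrAvidin enrichment, LysC and trypsin digestion and diaPASEF LC-MS/MS followed. Spectronaut label-free quantities were global-median-normalised. Values are average log2 fragment/vehicle ratios by unpaired t-test, using proteins with ≥2 unique peptides.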

USP46 = USP46 (UniProt P62068)
Procedure, shortened: as §1

USP47 = target: T2, USP47 (UniProt Q96K76)
T2 sequence (whole entry): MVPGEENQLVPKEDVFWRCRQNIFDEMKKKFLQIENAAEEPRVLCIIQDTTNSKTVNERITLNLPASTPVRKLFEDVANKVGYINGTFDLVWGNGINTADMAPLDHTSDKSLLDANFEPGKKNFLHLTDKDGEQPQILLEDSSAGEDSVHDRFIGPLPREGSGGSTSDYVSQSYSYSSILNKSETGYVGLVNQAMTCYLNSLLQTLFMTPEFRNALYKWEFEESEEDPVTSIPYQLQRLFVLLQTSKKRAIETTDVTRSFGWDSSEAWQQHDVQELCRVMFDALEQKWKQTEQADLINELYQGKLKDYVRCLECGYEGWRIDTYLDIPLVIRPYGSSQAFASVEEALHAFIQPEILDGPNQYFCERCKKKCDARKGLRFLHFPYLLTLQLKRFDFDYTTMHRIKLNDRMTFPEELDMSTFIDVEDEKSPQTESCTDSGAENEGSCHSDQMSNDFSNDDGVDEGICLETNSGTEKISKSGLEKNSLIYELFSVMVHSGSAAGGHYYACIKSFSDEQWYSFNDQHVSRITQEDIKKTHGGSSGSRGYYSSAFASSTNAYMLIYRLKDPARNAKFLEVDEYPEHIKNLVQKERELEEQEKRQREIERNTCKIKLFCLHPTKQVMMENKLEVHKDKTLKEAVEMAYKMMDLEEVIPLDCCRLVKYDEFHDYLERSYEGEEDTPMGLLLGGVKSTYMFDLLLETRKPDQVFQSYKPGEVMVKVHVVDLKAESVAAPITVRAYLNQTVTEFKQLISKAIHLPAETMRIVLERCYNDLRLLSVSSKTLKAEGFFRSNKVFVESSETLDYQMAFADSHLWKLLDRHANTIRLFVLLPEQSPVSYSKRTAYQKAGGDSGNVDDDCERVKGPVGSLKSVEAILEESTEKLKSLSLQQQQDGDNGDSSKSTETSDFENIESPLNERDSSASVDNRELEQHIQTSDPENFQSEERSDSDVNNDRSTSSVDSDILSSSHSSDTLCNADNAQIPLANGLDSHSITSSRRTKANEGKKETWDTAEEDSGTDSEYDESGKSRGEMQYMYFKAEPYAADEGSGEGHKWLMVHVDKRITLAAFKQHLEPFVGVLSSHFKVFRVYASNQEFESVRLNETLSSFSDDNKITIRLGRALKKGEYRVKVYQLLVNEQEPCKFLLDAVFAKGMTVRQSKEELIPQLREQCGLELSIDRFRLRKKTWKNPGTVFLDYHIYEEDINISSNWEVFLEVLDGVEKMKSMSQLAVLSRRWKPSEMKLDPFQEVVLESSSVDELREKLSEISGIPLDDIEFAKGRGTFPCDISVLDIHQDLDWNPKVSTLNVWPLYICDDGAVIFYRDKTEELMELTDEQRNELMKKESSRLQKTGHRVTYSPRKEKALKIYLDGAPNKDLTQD
Procedure, shortened: as §1

USP48 = target: T3, USP48 (UniProt Q86UV5)
T3 sequence (whole entry): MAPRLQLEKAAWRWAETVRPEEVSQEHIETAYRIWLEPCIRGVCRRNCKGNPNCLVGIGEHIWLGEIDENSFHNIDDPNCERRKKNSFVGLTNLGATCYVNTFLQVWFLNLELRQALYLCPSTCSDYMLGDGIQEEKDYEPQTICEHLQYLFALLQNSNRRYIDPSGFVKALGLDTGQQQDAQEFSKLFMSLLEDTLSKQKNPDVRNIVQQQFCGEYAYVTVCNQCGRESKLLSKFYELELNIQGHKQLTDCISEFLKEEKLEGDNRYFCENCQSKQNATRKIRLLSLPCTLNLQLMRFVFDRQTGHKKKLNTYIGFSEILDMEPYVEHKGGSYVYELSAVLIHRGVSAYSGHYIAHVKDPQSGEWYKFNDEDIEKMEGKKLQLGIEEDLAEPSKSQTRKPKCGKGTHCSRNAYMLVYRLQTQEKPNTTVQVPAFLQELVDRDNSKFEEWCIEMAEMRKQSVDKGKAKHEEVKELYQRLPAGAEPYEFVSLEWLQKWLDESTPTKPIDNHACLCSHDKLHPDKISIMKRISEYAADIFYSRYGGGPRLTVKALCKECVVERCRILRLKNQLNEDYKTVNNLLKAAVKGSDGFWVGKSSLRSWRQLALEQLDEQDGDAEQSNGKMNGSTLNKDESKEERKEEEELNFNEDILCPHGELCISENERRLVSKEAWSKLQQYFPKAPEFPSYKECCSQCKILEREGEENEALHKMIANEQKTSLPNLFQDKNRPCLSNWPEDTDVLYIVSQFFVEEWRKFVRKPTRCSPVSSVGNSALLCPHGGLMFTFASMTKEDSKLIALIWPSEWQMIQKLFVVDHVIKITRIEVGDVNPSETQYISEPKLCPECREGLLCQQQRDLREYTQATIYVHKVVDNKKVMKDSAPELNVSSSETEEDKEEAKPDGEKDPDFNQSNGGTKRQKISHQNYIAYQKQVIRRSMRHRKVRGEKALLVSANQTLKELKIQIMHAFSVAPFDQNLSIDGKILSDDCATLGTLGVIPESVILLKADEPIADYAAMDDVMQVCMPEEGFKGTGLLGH
Procedure, shortened: as §1

USP5 = target: T4, USP5 (UniProt P45974)
T4 sequence (whole entry): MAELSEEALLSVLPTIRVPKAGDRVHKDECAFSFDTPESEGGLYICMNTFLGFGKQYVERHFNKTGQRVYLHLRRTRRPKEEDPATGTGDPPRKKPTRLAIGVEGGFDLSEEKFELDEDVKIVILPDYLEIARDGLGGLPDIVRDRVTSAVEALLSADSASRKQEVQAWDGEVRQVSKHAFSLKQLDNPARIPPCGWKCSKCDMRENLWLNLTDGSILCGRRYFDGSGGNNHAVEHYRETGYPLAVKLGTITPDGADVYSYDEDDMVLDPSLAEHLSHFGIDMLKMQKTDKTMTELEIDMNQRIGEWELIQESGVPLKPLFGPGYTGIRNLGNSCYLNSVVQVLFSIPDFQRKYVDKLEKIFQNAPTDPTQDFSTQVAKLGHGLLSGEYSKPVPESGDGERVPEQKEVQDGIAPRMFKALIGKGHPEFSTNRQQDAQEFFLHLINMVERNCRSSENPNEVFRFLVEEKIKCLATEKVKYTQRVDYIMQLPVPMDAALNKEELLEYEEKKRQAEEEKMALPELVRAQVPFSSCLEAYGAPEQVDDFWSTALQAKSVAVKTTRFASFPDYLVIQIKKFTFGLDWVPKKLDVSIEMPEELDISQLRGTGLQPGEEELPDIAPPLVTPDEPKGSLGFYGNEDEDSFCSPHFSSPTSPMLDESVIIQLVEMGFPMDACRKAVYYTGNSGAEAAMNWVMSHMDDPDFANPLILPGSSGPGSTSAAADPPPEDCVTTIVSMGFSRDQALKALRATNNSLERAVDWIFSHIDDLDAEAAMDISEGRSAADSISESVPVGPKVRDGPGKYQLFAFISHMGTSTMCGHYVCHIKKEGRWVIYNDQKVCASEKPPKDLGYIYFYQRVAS
Procedure, shortened: as §1

USP54 = USP54 (UniProt Q70EL1)
Procedure, shortened: as §1

USP7 = USP7 (UniProt Q93009)
Procedure, shortened: as §1

USP8 = target: T5, USP8 (UniProt P40818)
T5 sequence (whole entry): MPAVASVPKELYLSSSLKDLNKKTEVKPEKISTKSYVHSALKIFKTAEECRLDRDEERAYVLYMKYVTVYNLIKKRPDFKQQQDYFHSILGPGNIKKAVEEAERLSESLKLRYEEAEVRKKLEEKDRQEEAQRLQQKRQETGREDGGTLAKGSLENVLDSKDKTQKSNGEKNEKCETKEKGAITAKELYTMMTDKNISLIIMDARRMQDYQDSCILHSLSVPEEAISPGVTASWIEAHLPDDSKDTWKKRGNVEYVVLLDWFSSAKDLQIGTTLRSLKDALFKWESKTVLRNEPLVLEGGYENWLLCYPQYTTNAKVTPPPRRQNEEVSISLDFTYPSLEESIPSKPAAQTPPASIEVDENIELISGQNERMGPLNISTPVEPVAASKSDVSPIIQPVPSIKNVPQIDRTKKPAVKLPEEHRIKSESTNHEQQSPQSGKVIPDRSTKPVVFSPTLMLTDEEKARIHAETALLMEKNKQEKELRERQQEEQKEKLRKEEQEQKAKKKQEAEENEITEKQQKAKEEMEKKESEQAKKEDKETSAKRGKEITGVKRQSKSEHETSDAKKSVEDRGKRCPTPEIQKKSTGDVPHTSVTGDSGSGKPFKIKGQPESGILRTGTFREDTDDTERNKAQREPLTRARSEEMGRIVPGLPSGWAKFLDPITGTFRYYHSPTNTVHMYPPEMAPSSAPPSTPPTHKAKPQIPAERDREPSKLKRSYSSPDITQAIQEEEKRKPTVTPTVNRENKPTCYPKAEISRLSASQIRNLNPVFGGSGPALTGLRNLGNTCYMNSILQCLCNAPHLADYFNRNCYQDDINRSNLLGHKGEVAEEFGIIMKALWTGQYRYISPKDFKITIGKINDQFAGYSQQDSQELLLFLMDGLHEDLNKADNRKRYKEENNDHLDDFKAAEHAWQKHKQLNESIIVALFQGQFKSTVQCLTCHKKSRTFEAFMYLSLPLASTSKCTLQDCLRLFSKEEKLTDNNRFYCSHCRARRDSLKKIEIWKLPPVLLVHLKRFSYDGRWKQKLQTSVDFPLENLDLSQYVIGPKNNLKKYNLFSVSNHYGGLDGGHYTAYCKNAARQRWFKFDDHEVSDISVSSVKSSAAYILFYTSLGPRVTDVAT
Procedure, shortened: as §1

USP9X = USP9X (UniProt Q93008)
Procedure, shortened: as §1

UniProt O00487 = target: UniProt O00487
Procedure, shortened: as §1

Measured: log2 ratio of Biotin-Ahx-Ub-VS probe labelling

USP7, sequence (Q93009 whole entry, looked up): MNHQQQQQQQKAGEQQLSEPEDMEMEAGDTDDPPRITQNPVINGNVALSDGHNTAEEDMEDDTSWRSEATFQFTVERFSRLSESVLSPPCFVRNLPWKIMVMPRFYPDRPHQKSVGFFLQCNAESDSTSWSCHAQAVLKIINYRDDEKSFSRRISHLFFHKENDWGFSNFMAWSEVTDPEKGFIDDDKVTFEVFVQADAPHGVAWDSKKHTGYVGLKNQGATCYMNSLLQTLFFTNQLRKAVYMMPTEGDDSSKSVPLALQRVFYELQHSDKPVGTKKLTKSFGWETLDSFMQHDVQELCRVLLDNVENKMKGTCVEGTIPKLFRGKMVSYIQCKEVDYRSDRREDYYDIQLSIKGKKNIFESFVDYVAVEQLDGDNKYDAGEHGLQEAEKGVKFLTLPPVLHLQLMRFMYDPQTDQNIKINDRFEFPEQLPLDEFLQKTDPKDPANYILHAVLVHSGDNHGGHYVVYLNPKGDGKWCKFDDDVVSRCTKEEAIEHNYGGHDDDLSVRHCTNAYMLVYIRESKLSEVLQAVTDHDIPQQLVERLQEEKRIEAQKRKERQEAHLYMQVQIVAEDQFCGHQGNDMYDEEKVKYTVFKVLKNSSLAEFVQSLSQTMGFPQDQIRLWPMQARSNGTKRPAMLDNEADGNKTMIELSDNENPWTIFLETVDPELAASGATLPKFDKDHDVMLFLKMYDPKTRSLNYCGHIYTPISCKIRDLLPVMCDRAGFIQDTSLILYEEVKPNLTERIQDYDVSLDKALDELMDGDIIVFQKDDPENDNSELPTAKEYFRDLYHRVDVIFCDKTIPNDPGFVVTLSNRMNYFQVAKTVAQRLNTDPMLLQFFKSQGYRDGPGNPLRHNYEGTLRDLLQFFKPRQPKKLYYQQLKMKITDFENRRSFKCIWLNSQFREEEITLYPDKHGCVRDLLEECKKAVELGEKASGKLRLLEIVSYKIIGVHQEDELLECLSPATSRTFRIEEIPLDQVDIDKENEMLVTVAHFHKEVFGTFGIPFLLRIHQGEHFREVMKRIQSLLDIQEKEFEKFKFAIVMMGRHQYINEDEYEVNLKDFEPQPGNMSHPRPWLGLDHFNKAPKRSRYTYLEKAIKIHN
USP9X, sequence (Q93008 whole entry): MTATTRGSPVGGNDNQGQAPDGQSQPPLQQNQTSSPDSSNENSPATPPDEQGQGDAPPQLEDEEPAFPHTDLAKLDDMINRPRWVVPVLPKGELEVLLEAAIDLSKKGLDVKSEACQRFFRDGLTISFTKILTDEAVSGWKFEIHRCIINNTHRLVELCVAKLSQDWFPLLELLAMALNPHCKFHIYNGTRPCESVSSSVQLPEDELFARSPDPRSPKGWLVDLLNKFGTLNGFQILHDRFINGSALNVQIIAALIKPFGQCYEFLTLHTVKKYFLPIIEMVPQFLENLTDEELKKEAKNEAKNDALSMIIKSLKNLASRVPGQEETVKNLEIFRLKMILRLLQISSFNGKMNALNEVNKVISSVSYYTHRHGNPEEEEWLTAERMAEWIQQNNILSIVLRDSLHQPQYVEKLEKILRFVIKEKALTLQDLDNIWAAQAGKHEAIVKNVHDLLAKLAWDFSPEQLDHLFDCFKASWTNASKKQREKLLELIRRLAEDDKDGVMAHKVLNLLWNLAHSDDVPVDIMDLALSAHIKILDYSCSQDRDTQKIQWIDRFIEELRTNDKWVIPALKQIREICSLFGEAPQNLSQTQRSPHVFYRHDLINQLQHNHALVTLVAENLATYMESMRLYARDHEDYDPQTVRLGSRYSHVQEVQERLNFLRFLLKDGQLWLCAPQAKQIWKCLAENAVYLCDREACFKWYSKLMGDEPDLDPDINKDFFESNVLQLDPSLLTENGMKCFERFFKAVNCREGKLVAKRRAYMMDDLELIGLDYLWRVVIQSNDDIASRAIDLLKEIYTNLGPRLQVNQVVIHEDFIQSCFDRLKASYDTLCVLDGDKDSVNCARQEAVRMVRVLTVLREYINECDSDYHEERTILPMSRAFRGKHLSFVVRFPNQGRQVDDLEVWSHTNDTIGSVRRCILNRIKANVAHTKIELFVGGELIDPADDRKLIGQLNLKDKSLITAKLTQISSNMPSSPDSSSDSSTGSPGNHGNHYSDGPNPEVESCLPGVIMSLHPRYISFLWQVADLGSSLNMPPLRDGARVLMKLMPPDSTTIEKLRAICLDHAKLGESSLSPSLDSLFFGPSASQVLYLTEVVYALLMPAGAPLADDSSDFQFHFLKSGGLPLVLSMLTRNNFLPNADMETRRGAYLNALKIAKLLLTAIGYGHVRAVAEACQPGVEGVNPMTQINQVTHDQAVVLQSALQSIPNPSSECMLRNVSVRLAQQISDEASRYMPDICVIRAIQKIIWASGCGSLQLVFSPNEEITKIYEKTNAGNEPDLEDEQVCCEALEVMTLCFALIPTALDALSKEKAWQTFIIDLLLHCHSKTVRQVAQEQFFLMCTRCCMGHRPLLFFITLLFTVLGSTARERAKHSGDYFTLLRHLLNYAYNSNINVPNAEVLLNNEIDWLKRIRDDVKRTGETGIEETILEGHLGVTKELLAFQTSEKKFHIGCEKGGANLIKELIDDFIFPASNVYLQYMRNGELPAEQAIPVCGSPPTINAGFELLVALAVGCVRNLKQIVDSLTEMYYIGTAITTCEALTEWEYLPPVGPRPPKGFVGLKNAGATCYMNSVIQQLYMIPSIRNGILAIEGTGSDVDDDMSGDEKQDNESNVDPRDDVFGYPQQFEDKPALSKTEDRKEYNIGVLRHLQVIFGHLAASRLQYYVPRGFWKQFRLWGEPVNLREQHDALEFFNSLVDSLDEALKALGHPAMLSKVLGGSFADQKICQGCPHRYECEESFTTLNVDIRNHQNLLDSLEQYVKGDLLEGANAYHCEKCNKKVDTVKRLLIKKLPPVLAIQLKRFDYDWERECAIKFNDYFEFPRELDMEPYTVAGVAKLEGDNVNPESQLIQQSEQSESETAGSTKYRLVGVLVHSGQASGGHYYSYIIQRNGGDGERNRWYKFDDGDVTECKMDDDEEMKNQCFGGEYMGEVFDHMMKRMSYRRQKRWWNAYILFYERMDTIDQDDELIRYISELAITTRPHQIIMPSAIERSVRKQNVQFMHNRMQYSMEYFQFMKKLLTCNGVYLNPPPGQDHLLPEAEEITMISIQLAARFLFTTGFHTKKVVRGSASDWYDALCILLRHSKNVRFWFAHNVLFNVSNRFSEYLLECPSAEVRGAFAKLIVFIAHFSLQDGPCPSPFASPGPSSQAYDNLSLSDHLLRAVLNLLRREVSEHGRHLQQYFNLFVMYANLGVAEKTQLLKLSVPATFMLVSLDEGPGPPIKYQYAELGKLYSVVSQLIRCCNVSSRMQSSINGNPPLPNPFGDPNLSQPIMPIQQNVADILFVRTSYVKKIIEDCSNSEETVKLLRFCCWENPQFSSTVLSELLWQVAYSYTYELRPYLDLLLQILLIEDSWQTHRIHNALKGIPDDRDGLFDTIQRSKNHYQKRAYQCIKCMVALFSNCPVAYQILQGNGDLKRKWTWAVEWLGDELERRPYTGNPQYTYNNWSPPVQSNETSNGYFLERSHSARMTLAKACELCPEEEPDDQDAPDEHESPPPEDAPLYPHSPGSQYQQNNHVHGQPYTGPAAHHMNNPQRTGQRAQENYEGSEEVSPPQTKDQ
USP46, sequence (P62068 whole entry): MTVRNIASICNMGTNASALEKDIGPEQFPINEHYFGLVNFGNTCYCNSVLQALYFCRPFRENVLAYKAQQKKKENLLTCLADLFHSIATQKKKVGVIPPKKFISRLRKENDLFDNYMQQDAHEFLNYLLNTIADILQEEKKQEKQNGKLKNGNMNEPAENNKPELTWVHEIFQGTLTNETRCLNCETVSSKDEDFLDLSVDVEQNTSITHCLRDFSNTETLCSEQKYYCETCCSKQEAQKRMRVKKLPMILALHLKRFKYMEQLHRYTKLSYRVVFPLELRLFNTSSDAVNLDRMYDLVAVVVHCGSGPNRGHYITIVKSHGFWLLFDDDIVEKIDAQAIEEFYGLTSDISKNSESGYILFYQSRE
UniProt O00487, sequence (O00487 whole entry): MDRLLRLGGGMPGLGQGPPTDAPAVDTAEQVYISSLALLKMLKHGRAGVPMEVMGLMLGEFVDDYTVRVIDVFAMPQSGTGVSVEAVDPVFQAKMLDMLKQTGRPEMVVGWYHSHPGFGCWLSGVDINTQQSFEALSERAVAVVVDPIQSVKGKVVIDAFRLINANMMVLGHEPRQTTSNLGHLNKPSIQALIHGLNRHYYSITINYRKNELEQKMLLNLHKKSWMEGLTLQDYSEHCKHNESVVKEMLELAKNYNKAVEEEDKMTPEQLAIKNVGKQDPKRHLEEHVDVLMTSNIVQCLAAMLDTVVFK

CC1(NC(=O)CCl)CCS(=O)(=O)C1 (stereo not given)
inactive: USP42 0.324 | USP46 -0.538 | USP47 -0.0229 | USP48 -0.544 | USP5 -0.73 | USP54 1.09 | USP7 -0.793 | USP8 -0.788 | USP9X -0.847 | UniProt O00487 -0.00664
